Assay outcomes: PubChem BioAssay, Broad Institute
Only some compounds are listed: those with a hit (about 2.4% of all), similar ones and a draw of the others.
C diff growth: C. difficile growth inhibitors, primary screen, HTS; AID 1259249, 2017; Clostridium difficile clinical isolate growth, OD600, 24 h; hits give low values; growth activity, negative = inhibition, % at 16 µg/mL (by protocol); actives 0.25% (n = 86,000);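 active means mean growth activity at or below -80% and every replicate also at or below -80%; inconclusive means mean at or below -80% but some replicate above -80%; inactive means mean growth activity above -80%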;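 further: 0% = DMSO wells and -100% = levofloxacin 16 µg/mL wells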
Pf Dd2 inh: P. falciparum Dd2 growth inhibitors, primary screen, SYBR Green fluorescence, single dose replicates. 72 h; hits give low values. activity change, % at 10 µM. actives 2.3% (n = 94,000); in the data active means activity change below about -80%; inconclusive means no clear call, values can overlap the other calls
The depositor's hits bear a star; ? = inconclusive; . = not tested or not shown.

SMILES	C diff growth	Pf Dd2 inh
C[C@H]1CN([C@@H](C)CO)C(=O)Cc2cc(NC(=O)Nc3ccccc3)ccc2O[C@H]1CN(C)C(=O)Nc1ccc2c(c1)OCO2	-5	10
O=C(C[C@@H]1CC[C@H]2[C@@H](COC[C@@H](O)CN2C(=O)Nc2cccc(Cl)c2)O1)NCC1CCCCC1	-3	3
CO[C@H]1CN(C)C(=O)c2ccc(NC(=O)Nc3c(C)noc3C)cc2OC[C@H](C)N(CC2CC2)C[C@@H]1C	-2	16
C[C@@H]1CCCCO[C@@H](CN(C)C(=O)Nc2cccc3ccccc23)[C@H](C)CN([C@@H](C)CO)C(=O)c2cc(NC(=O)c3ccccc3)ccc2O1	-2	57
C=C[C@H](COC(C)=O)N(Cc1ccc(OC(C)=O)c(OC)c1)S(=O)(=O)c1ccc(Br)cc1	6	.
C[C@@H]1CN([C@H](C)CO)S(=O)(=O)c2ccc(C3=CCCC3)cc2O[C@@H]1CN(C)Cc1ccccc1F	-2	-70
COc1ccccc1C#Cc1ccc([C@@H]2[C@@H](C#N)N(C(=O)C3CCCCC3)[C@H]2CO)cc1	1	-91*
C[C@@H]1CN([C@H](C)CO)C(=O)c2cc(NC(=O)Nc3ccc(F)cc3)ccc2O[C@@H](C)CCCCO[C@H]1CN(C)C(=O)Nc1ccc(F)cc1	.	-22
CCC(=O)N1[C@H](C#N)[C@H](c2ccccc2-c2ccccc2)[C@@H]1CO	1	18
COc1cccc(C#Cc2ccc([C@H]3[C@@H](CO)N4C(=O)CN(C(=O)C5CC5)C[C@@H]34)cc2)c1	-4	2
CC=Cc1ccc2n(c1=O)C[C@@H]1[C@@H](CO)[C@H](C(=O)NCC3CC3)N(Cc3ccccn3)[C@H]21 (mixture of isomers)	4	-20
COc1ccc(NC(=O)Nc2ccc3c(c2)C(=O)N([C@@H](C)CO)C[C@H](C)[C@@H](CN(C)Cc2ccc(Cl)c(Cl)c2)OCCCC[C@@H](C)O3)cc1	0	-87*
COc1ccc(C#Cc2ccc([C@H]3[C@@H](CO)N4C(=O)CN(C(=O)c5ccccc5)C[C@@H]34)cc2)cc1	1	-23
C[C@@H]1CN([C@@H](C)CO)C(=O)c2cc(NC(=O)CCC(F)(F)F)ccc2O[C@@H]1CN(C)Cc1ccc(C(=O)Nc2ccccc2N)cc1	.	-70
Cc1ccc(S(=O)(=O)Nc2ccc3c(c2)CC(=O)N([C@H](C)CO)C[C@@H](C)[C@@H](CN(C)C(=O)Nc2ccccc2)O3)cc1	-3	9
COc1ccc2c3c([nH]c2c1)[C@H](CO)N(C(=O)CN(C)C)CC31CCN(CC2CCCCC2)CC1	7	-89*
CN1C(=O)c2cc(NC(=O)c3ccccc3)ccc2OC[C@H]2O[C@H](CC(=O)NCC3CC3)CC[C@@H]21	15	-10
C[C@H]1CN([C@@H](C)CO)C(=O)Cc2cc(NS(=O)(=O)c3cccs3)ccc2O[C@H]1CN(C)CC1CC1	0	-10
C[C@H](CO)N1C[C@H](C)[C@@H](CN(C)C(=O)Cc2ccncc2)Oc2cc(C#CC3CCCC3)ccc2S1(=O)=O	2	-85*
COc1ccc(S(=O)(=O)Nc2ccc3c(c2)C(=O)N([C@@H](C)CO)C[C@H](C)[C@@H](CN(C)Cc2ccc(Cl)c(Cl)c2)OCCCC[C@@H](C)O3)cc1	-5	-91*
CCCNC(=O)N1CC2(CN(C(=O)C3CCOCC3)C2)c2c([nH]c3cc(OC)ccc23)[C@@H]1CO	-2	54
CCNC(=O)C[C@H]1CC[C@H]2[C@@H](COC[C@@H](O)CN2C(=O)Nc2ccc(Cl)c(Cl)c2)O1	.	4
O=C(C[C@H]1CC[C@@H](NC(=O)Nc2cc(F)ccc2F)[C@H](CO)O1)Nc1ccccc1	0	.
Cc1noc(C)c1NC(=O)N(C)C[C@H]1OCCCC[C@H](C)Oc2ccc(NC(=O)Nc3ccc(C(F)(F)F)cc3)cc2C(=O)N([C@H](C)CO)C[C@@H]1C	1	-7
CCCN(C)C[C@H]1OCCCC[C@H](C)Oc2ccc(NS(=O)(=O)c3ccc(C)cc3)cc2C(=O)N([C@@H](C)CO)C[C@@H]1C	4	-90*
SMILES	C diff growth	Pf Dd2 inh
COc1ccc(S(=O)(=O)N(C)C[C@@H]2Oc3c(NC(=O)CCCCCC(=O)Nc4ccccc4N)cccc3C(=O)N([C@H](C)CO)C[C@H]2C)cc1	13	-80
C/C=C/c1ccc2c(c1)O[C@H](CN(C)C(=O)Nc1cc(F)ccc1F)[C@@H](C)CN([C@H](C)CO)S2(=O)=O	9	-33
COc1ccccc1CN1C[C@@H]2N[C@H](C1)[C@@H]2c1ccc(-c2cccnc2)cc1	-3	-87*
O=C(c1ccc(F)cc1)N1CC[C@@H]2[C@H](CO)Nc3ccc(C#Cc4ccc(F)cc4)cc3[C@@H]21	8	-57
COc1ccc2c3c(n(C)c2c1)[C@H](CO)N(C(=O)C1CCCC1)CC31CN(C(=O)Nc2cccc(F)c2)C1	5	-57
COc1ccc2c3c(n(C)c2c1)[C@H](CO)NCC31CCN(C(=O)c2cccc(F)c2)CC1	-6	-33
COc1ccc2c3c(n(C)c2c1)[C@H](CO)N(Cc1ccncc1)CC31CCN(C(=O)Cc2ccncc2)CC1	14	-87*
CC(C)NC(=O)Nc1ccc2c(c1)C(=O)N([C@@H](C)CO)C[C@H](C)[C@@H](CN(C)Cc1ccc3c(c1)OCO3)OCCCC[C@H](C)O2	-1	-27
C[C@@H]1CCCCO[C@@H](CN(C)Cc2ccccc2)[C@@H](C)CN([C@H](C)CO)C(=O)c2cc(NC(=O)CCCCCC(=O)Nc3ccccc3N)ccc2O1	-8	-84*
C[C@@H]1CN([C@H](C)CO)C(=O)c2cc(C#CCc3ccccc3)cnc2O[C@@H]1CN(C)C(=O)C1CCC1	4	-10
CCCNC(=O)N1CC2(CN(C(=O)CCC)C2)c2c(n(C)c3cc(OC)ccc23)[C@@H]1CO	-1	-22
C[C@@H]1CCCCO[C@@H](CN(C)CC2CC2)[C@@H](C)CN([C@H](C)CO)C(=O)c2cc(NC(=O)Nc3ccccc3)ccc2O1	10	-84*
CCCC(=O)Nc1ccc2c(c1)OC[C@H](C)N(Cc1nccs1)C[C@H](C)[C@@H](OC)CN(C)C2=O	.	16
CC=Cc1ccc2n(c1=O)C[C@H]1[C@H](CO)[C@@H](C(=O)NCc3ccc(F)cc3)[C@@H]2N1S(C)(=O)=O (mixture of isomers)	3	9
C[C@@H]1CCCCO[C@@H](CN(C)C(=O)C2CCCCC2)[C@@H](C)CN([C@@H](C)CO)C(=O)c2cc(NC(=O)Nc3ccc(F)cc3)ccc2O1	0	-79
C[C@@H]1CN([C@@H](C)CO)C(=O)c2cc(NC(=O)CCC(F)(F)F)ccc2O[C@@H](C)CCCCO[C@H]1CN(C)C(=O)Cc1ccccc1	.	-12
Cc1ccc(S(=O)(=O)N(C)C[C@H]2OCCCC[C@H](C)Oc3ccc(NC(=O)c4ccccc4)cc3C(=O)N([C@@H](C)CO)C[C@@H]2C)cc1	.	-82*
COc1ccc(NC(=O)N(C)C[C@@H]2OCc3ccccc3-c3c(n(C)c4ccccc34)C(=O)N([C@@H](C)CO)C[C@H]2C)c(OC)c1	-3	-78
COc1ccc(CN(C)C[C@@H]2Oc3ccc(NC(=O)Cc4cn(C)c5ccccc45)cc3C(=O)N([C@@H](C)CO)C[C@H]2C)cc1	-4	-30
C[C@@H]1CN([C@H](C)CO)C(=O)c2cc(NC(=O)Nc3ccccc3)ccc2O[C@@H](C)CCCCO[C@@H]1CN(C)Cc1ccc2c(c1)OCO2	19	-84*
CO[C@@H]1CN(C)C(=O)c2cc(NC(=O)Nc3ccc(C(F)(F)F)cc3)ccc2OC[C@@H](C)NC[C@@H]1C	.	-81*
CCCN1C[C@@H](C)[C@H](OC)CN(C)C(=O)c2ccc(NC(=O)c3cccc(F)c3)cc2OC[C@H]1C	.	-87*
C[C@@H]1CCCCO[C@H](CN(C)Cc2ccc(C(F)(F)F)cc2)[C@@H](C)CN([C@H](C)CO)C(=O)c2cc(NC(=O)CCCN(C)C)ccc2O1	5	-54
